ADAM10 inh: human ADAM10 inhibitors, primary screen, biochemical, QFRET, HTS. Disintegrin and metalloproteinase domain-containing protein 10 (Homo sapiens), O14672. recombinant ADAM10, EDANS/DABCYL FRET peptide cleavage, 3 h. inhibition, % at 7 µM. actives 0.62% (n = 370,000). AID 720582, 2013;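 active means inhibition above a per-campaign cutoff equal to the mean of compounds falling between control-based bounds plus 3 SD, cut at about 20% in these data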;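 further: 0% = DMSO wells while the 100% control is not disclosed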
FGF22 binding: binders of human FGF22 protein, primary screen, FGF22 synaptogenesis inhibitor project, biophysical, thermal shift, single point; activity (Tm shift, normalised), % at 9.99 µM; recombinant FGF22 thermal shift, SYPRO orange fluorescence; percent of sucrose octasulfate shift, DMSO zero; actives 1.5% (n = 340,000); AID 651658, 2012; Fibroblast growth factor 22 (Homo sapiens), Q9HCT0;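 active means mean Tm shift, scaled 0 neutral to 100 positive control, at about 1.3% or above, every replicate too, limit read from the data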
Ecoli rRNA inh: reduced GFP signal of wild-type E. coli, primary screen, bacterial rRNA inhibitor project, GFP/RFP fluorescence, OD600, single point; E. coli WT GFP vs humanized-ribosome RFP mutants, 24 h; stronger effect = lower value; DMSO median 0, no signal -100; GFP signal change (wild-type ribosome), % (test concentration not listed); actives 1.6% (n = 350,000); AID 720706, 2013;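 active means significant combined selectivity score with lowered wild-type GFP, culture density cut under 30%, mutant RFP and density less affected; inactive means any of these conditions unmet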
ADAM17 inh: ADAM17 inhibitors, primary screen, biochemical, QFRET. Disintegrin and metalloproteinase domain-containing protein 17 (Homo sapiens), P78536. recombinant ADAM17, EDANS/DABCYL FRET peptide cleavage. inhibition, % at 6.95 µM. actives 0.83% (n = 370,000);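 active means inhibition above the mean of compounds lying between control limits plus 3 SD, set per campaign, cut at about 8.5% in these data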;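 further: 0% = DMSO-only wells as the low control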
Target sequence (P78536 215-824 limits assumed): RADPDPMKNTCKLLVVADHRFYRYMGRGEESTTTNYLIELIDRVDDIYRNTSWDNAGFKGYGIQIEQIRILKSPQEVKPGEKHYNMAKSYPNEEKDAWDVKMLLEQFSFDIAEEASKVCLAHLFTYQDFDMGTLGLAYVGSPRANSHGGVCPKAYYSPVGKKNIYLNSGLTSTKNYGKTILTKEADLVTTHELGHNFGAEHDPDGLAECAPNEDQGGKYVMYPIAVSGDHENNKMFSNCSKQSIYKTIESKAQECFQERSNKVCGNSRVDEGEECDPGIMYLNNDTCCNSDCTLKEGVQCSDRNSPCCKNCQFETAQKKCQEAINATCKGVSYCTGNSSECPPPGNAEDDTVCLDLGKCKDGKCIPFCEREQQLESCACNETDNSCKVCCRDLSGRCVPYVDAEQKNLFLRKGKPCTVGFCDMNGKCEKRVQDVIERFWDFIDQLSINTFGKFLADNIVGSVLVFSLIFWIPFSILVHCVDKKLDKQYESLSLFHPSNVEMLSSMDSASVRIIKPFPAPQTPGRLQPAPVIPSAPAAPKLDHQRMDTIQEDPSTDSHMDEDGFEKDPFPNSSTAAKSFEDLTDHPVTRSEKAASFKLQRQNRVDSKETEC
proKLK7 act: proKLK7 zymogen activators, primary screen, biochemical, fluorescence intensity. actives 0.9% (n = 370,000). purified proKLK7, EDANS-DABCYL substrate fluorescence; 100% is mature enzyme control, 0% vehicle. activation, % at 7 µM. Kallikrein-7 (Homo sapiens), P49862. AID 652039, 2013;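 active means activation above the mean of all tested compounds plus 3 SD, computed per campaign excluding outliers beyond control limits, cut at about 13% in these data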
ADAM10 confirm: human ADAM10 inhibitors, confirmation, biochemical, QFRET, triplicate. AID 743208, 2013. actives 1% (n = 2,100). shares compounds with ADAM10 inh. inhibition, % at 6.95 µM. ADAM10 QFRET peptide cleavage, EDANS fluorescence;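 active means inhibition above about 20% chosen separately for each screening run, limit read from the data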;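 further: 0% = DMSO wells and 100% = marimastat wells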
ADAM17 ctr: ADAM17 inhibitors, counter-screen for ADAM10 exosite inhibitor project, biochemical, QFRET, high throughput | inhibition, % at 6.95 µM | actives 0.5% (n = 2,100) | ADAM17 QFRET peptide cleavage, EDANS fluorescence | shares compounds with ADAM10 inh;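 active means mean triplicate inhibition above the solvent-only control wells' mean plus 3 SD, cut at about 12% in these data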;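 further: 0% = DMSO wells and 100% = marimastat wells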
The depositor's hits bear a star; i = inactive; . = not tested or not shown. Shown are actives, neighbours in structure and some others; about 3.8% of the full set was active somewhere.

SMILES	ADAM10 inh	FGF22 binding	Ecoli rRNA inh	ADAM17 inh	proKLK7 act	ADAM10 confirm	ADAM17 ctr
CCCOc1c(Br)cc(C2C3=C(CCCC3=O)N(CC)C3=C2C(=O)CCC3)cc1OC	i	43	-46	-198	-1	.	.
CCCNC(=O)C(Cc1cccc(OC)c1)NC(=O)c1ccc(C(C)(C)C)cc1 (stereo unspecified)	83*	.	.	1	0	0	0
S=c1[nH]nc(-c2cc(-c3ccsc3)n[nH]2)n1-c1cccc2ccccc12	23*	-1	-51	1	-1	3	2
C[C@@]12C(=O)N(CCc3c[nH]c4ccccc34)CC(=O)N1[C@H]1c3ccccc3OC[C@@H]1[C@@H]2c1ccccc1	22*	0	7	8	0	5	2
COc1ccccc1NC(=O)C1=C(C)Nc2nc(-c3ccccc3)nn2C1c1ccccn1 (stereo unspecified)	67*	.	.	2	1	1	0
CCc1ccc(NSc2ccccc2[N+](=O)[O-])cc1	20*	0	-52	8	0	6	2
Cc1ccc(NC(=O)c2cccc(S(=O)(=O)N(C)c3ccccc3)c2)cc1S(=O)(=O)N1CCOCC1	21*	.	.	8	1	4	1
Cc1ccc(-c2cc(C(=O)NN=C/C=C/c3ccco3)[nH]n2)cc1C	20*	.	.	6	0	8	4
Cc1ccc(CNC(=O)c2cccc3c2C(=O)c2ccc(N4CCCCC4)cc2S3(=O)=O)cc1	21*	0	11	5	-4	7	0
C[C@H](CO)N1C[C@H](C)[C@H](CN(C)C(=O)c2ccncc2)OCCCC[C@H](C)Oc2ccc(NS(=O)(=O)c3ccc(F)cc3)cc2C1=O	.	0	-1	.	.	.	.
CC(C)Oc1ccc(NC(=O)c2ccncc2)cc1	78*	.	.	-1	0	-2	0
CC1(C)CC(=O)c2c(oc3cc(O)c(O)cc23)C1	21*	.	.	2	0	4	2
O=C(O)c1ccccc1Nc1ccccc1	-3	0	.	-5	1	.	.
CCCCOCCCNC(=O)C[C@H]1C[C@@]2(C(=O)OC)C(=C[C@H](C(C)(C)C)O[C@@H]2C)N(Cc2cccc3ccccc23)C1=O	21*	.	.	8	2	10	3
COc1ccc(CCC(=O)Nc2ccc3c(c2)OCO3)cc1	-2	0	4	-3	0	.	.
OC(CN1CCN(c2ccccn2)CC1)Cn1c2ccc(Cl)cc2c2cc(Cl)ccc21 (stereo unspecified)	22*	.	.	8	0	10	4
CCc1ccccc1N(CC(=O)NCc1ccco1)C(=O)CCC(=O)Nc1nccs1	88*	0	-3	-7	0	1	-1
COc1ccc2c3c(n(C)c2c1)[C@@H](CO)N(S(=O)(=O)c1ccc(C)cc1)CC31CN(S(=O)(=O)c2ccc(C)cc2)C1	.	.	-2	.	.	.	.
C[C@H](CO)N1C[C@H](C)[C@@H](CN(C)S(=O)(=O)c2cccs2)Oc2ccc(NS(=O)(=O)c3cn(C)cn3)cc2CC1=O	.	0	0	.	.	.	.
COc1ccc(CCN2C(=O)c3ccccc3NC2c2cc(Cl)c(O)c(OC)c2)cc1 (stereo unspecified)	-214	.	-50	-78	4	.	.
O=C([C@H]1[C@H](CO)[C@H]2Cn3c(cccc3=O)[C@@H]1N2CC1CCCC1)N1CCOCC1	.	.	1	.	.	.	.
CC(C)NC(=O)N(C)C[C@H]1OCCCC[C@H](C)Oc2ccc(NC(=O)c3ccccc3)cc2C(=O)N([C@@H](C)CO)C[C@@H]1C	.	0	-1	.	.	.	.
COc1ccc(CNC(=O)[C@H](NC(=O)C2CCN(C(=O)[C@@H](N)CCSC)CC2)C(C)C)cc1	82*	0	.	-1	0	-1	0
COCC(=O)Nc1ccc2c(c1)OC[C@H](C)N(Cc1cccc(F)c1)C[C@H](C)[C@@H](OC)CN(C)C2=O	.	0	-4	.	.	.	.
CCN(CC)c1ccc(C(=C2C=CC(=[N+](CC)CC)C=C2)c2ccc(N(CC)CC)cc2)cc1	23*	.	.	7	1	0	0
SMILES	ADAM10 inh	FGF22 binding	Ecoli rRNA inh	ADAM17 inh	proKLK7 act	ADAM10 confirm	ADAM17 ctr
O=C1Nc2ccccc2C1=NN1CCCCCC1	-12	.	-6	-3	0	.	.
CO[C@@H]1CN(C)C(=O)c2cc(NC(C)=O)ccc2OC[C@H](C)N(C(=O)C2CCCCC2)C[C@H]1C	.	.	1	.	.	.	.
C[C@@H]1CN([C@@H](C)CO)C(=O)c2cc(C#CCN(C)C)cnc2O[C@@H]1CN(C)C(=O)Nc1ccccc1F	.	0	3	.	.	.	.
Cc1ccc(C)c(OCCC(=O)OCC(=O)Nc2ccc(C)c(S(=O)(=O)N3CCCCC3)c2)c1	27*	0	8	-11	0	9	3
COc1cccc(-c2cn(CC[C@H]3CC[C@@H](NC(=O)CC4CC4)[C@@H](CO)O3)nn2)c1	.	0	-2	.	.	.	.
COCCN1C(=O)N(c2cccc(C)c2)C(=O)C1CC(=O)Nc1ccc(OC)cc1 (stereo unspecified)	20*	0	7	-2	-1	0	0
CCOc1ccc(NC(=O)C2C(c3ccccc3)C2(Cl)Cl)cc1 (stereo unspecified)	20*	0	-15	8	0	7	1
Cc1ccc2nc(C3CCN(S(=O)(=O)c4ccc5ccccc5c4)CC3)[nH]c2c1	26*	.	-29*	6	1	6	2
Cc1cc(=O)oc2cc(OCCCN3C(=O)c4ccccc4C3=O)ccc12	-1	0	9	-2	0	.	.
COC(=O)CN1C(=S)N(c2ccc(Cl)cc2)C(=O)C1CC(=O)Nc1ccc(Cl)cc1 (stereo unspecified)	22*	.	.	7	0	4	1
Cc1cc(C)cc(Oc2coc3cc(O)ccc3c2=O)c1	-297	0	-15	-126	3	.	.
CCc1nc2ccc(C(=O)Nc3ccc4c(c3)OCC(=O)N4)cn2c1N(CC)CCOC	-1	0	-5	-1	0	.	.
C[C@@H]1[C@@H](O)C[C@@]2(C[C@H](O)c3cc(Cl)cc(Cl)c3O2)O[C@H]1c1ccccc1Cl	26*	.	.	6	1	5	2

Assay outcomes (PubChem)
